The inhibition is the change of the read-out against control, counted positive when it falls. In general, IC50 refers to the concentration at which inhibition is half-maximal.

The target of assay [1] is Sentrin-specific protease 8 (Homo sapiens) (UniProt Q96LD8). Kind of assay: human SENP8 peptidase blockers, hit retest – biochemical, luminescence, single concentration, confirmation (AID 488912;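 active = mean inhibition across replicates above about 50%, limit read from the data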). As to conditions: Recombinant SENP8, Z-RLRGG-aminoluciferin luminescence, 60 min; at 12.5 µM; stronger effect = higher value.
Sequence of Sentrin-specific protease 8 (Homo sapiens) (Q96LD8 whole entry, looked up, the tested form may be a part): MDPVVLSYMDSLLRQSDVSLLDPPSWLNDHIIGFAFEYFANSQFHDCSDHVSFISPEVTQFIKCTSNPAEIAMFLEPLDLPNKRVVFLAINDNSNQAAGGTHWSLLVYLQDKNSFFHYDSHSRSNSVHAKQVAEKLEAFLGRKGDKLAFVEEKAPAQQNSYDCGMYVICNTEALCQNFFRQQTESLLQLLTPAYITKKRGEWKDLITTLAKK
Assay [2] addresses Sentrin-specific protease 6 (Homo sapiens) (UniProt Q9GZR1). As to the kind of experiment: inhibition of human SENP6 catalytic domain – biochemical, luminescence, single concentration, confirmation (AID 488915). As to conditions: recombinant SENP6, Z-RLRGG-aminoluciferin luminescence; at 12.5 µM; stronger effect = higher value.
Assay [3] has as its target Sentrin-specific protease 7 (Homo sapiens) (UniProt Q9BQF6). As to the kind of experiment: human SENP7 peptidase blockers, hit retest – biochemical, luminescence, single concentration, confirmation (AID 488917). As to conditions: recombinant SENP7, Z-RLRGG-aminoluciferin luminescence, 40 min; at 12.5 µM; stronger effect = higher value.
A further assay deals with Caspase-3 (Homo sapiens) (UniProt P42574). Kind of assay: human caspase-3 activity blockade, out-of-family – biochemical, single concentration, selectivity assay for SENP inhibitor project, confirmation (AID 488918;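 active = mean inhibition above about 50%, limit read from the data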;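 also: plate controls were enzyme with DMSO for no effect and wells without caspase-3 for full effect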). As to conditions: purified caspase-3, Z-DEVD-aminoluciferin luminescence, 60 min; at 12.5 µM; stronger effect = higher value.
Sequence of Caspase-3 (Homo sapiens) (P42574 28-227 limits assumed): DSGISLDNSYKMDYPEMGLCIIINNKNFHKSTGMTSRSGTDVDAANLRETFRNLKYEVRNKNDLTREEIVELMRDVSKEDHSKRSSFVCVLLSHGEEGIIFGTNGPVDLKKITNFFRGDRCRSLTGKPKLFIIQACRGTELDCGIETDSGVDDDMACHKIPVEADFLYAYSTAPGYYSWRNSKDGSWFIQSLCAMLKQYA
A short description of assay [4]: Ultra-Glo luciferase signal interference – biochemical, single concentration, SENP8 reaction pre-completed, artefact control for SENP inhibitor project, confirmation (AID 488919;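 active = mean inhibition above about 50% when retested at one dose, limit read from the data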;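 also: plate controls were DMSO wells with completed reaction for no effect and substrate without enzyme for full effect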). As to conditions: Pre-incubated SENP8/Z-RLRGG-aminoluciferin, luciferase luminescence interference; at 12.5 µM; stronger effect = higher value.
A short description of assay [5]: apoptosome-driven caspase-3 activation blockers – biochemical, fluorescence, DEVD-Rh110, 20 µM, confirmation (AID 504614;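 active = mean inhibition of at least 40% at 20 µM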;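 also: plate controls were DMSO wells for no effect and DEVD-CHO caspase inhibitor control wells for full effect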). As to conditions: reconstituted apoptosome, caspase-3 DEVD-Rh110 fluorescence; at 20 µM; stronger effect = higher value.
The nature of assay [6]: detection-step artefacts after completed caspase reaction – biochemical, fluorescence, Rh110, 20 µM, artefact control for Apaf-1 inhibitor project, confirmation (AID 504615;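 active = signal rise of 40% or more at 20 µM, treated as a fluorescence artifact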). As to conditions: quenched caspase reaction, at 20 µM, stronger effect = higher value.
Assay [7] is described as follows: fluorescence interference of Apaf-1 inhibitor hits, dose response, artefact control for Apaf-1 inhibitor project (AID 588538; call rule not given here). As to conditions: fluorescence interference counterscreen, Apaf-1 assay format.
The target of assay [8] is Tumor necrosis factor receptor superfamily member 10B (Homo sapiens) (UniProt O14763). As to the kind of experiment: viability loss of caspase-8 NB7 cells with TRAIL – with/without TRAIL, luminescence panel, confirmation (AID 651596; in the data active = activity above about 50%). As to conditions: NB7 neuroblastoma + caspase-8, TRAIL sensitization, NB7 Caspase-8, with TRAIL, mean of runs, at 10 µM, stronger effect = higher value.
Sequence of Tumor necrosis factor receptor superfamily member 10B (Homo sapiens) (O14763 whole entry, looked up): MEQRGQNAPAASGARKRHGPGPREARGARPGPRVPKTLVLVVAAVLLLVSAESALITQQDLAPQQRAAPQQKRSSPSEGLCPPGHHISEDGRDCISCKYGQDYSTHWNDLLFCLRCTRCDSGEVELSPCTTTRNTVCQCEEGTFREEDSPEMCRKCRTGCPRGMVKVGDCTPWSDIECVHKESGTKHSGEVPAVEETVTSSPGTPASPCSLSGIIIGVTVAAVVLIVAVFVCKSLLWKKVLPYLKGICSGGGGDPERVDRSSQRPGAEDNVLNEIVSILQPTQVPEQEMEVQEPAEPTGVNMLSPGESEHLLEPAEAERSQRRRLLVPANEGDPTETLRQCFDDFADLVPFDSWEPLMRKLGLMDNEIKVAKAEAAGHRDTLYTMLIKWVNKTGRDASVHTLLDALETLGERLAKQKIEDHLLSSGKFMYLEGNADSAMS

Experiment in assay [9]: as above
As to conditions: NB7 neuroblastoma + caspase-8, without TRAIL, NB7 Caspase-8, without TRAIL, mean of runs, at 10 µM.

The target in assay [10] is Protein Mdm4 (Homo sapiens) + E3 ubiquitin-protein ligase Mdm2 (Homo sapiens) (UniProt O15151+Q00987). As to the kind of experiment: human Mdm2/MdmX binding disruption – cell-based, luminescence, single concentration, set 2, confirmation (AID 504601;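 active = mean inhibition of the luminescence signal across two replicates at or above 26 percent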). As to conditions: SaOS-2 split-luciferase Mdm2/MdmX complementation, at 8 µM, stronger effect = higher value.
Sequence of Protein Mdm4 (Homo sapiens) + E3 ubiquitin-protein ligase Mdm2 (Homo sapiens) (O15151 whole entry, looked up): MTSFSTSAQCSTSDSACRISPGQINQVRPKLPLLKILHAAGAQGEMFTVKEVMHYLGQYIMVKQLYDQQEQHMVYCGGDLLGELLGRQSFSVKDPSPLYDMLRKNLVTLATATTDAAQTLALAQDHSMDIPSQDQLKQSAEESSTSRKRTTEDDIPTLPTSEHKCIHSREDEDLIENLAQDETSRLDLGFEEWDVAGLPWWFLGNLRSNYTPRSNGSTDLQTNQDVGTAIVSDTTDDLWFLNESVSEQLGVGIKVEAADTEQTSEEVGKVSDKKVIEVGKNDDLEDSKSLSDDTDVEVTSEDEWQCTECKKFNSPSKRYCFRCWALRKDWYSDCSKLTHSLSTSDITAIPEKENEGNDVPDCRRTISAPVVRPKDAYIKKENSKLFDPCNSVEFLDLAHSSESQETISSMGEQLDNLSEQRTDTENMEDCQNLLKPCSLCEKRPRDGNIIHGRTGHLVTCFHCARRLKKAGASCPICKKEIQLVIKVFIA
Sequence of Protein Mdm4 (Homo sapiens) + E3 ubiquitin-protein ligase Mdm2 (Homo sapiens) (Q00987 whole entry, looked up): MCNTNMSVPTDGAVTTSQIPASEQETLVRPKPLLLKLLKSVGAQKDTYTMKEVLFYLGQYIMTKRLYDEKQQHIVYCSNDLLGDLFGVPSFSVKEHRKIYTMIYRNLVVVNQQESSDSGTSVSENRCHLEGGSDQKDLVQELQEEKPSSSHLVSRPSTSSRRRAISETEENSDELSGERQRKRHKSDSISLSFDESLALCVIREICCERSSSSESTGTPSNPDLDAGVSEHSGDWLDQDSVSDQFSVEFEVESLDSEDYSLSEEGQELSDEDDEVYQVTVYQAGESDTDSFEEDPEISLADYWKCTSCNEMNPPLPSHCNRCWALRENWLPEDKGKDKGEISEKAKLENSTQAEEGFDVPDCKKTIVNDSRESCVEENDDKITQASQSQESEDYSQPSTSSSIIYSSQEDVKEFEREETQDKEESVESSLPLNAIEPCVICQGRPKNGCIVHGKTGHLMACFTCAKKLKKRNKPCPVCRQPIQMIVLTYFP
Assay [11] can be described thus: inhibition of PEG-3 promoter luciferase signal – cell-based, HeLa, luciferase reporter, single concentration, confirmation (AID 602417;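 active = at 20 µM dose, 40% or more inhibition averaged across four replicates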). As to conditions: HeLa PEG-Prom luciferase reporter, luminescence, overnight; at 20 µM; stronger effect = higher value.
Assay [12] in a line: Brca1-Bard1 BiLC signal decrease – luminescence, single concentration, counter-screen for Mdm2/MdmX interaction inhibitor project, confirmation (AID 504668; call rule not given here). As to conditions: Brca1/Bard1 bimolecular luciferase complementation counterscreen, at 8 µM, stronger effect = higher value. In general terms: Counterscreens check selectivity or assay interference.
A short description of assay [13]: HIF-2a driven luciferase blockers, single dose – luminescence, 786-0 RCC cells, confirmation (AID 651580;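 active = mean inhibition across four replicates of at least 40 percent at the single tested concentration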). As to conditions: HIF-2a luciferase reporter luminescence, overnight, at 18.8 µM, stronger effect = higher value.
Assay [14] can be described thus: HIF-1a luciferase reporter signal reduction – MiaPaCa-2 cells, single concentration, counter-screen for HIF-2a inhibitor project, confirmation (AID 651589;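 active = mean inhibition of the reporter signal across four replicates at the single tested dose of 50% or more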). As to conditions: MiaPaCa-2 HIF-1a luciferase reporter, desferoxamine, overnight; at 18.8 µM; stronger effect = higher value. (In general: A reporter such as luciferase makes a cellular process visible.)
Assay [15] deals with PEG-3 (UniProt Q6IN02). Kind of assay: inhibition of PEG-3 promoter-driven reporter – cell-based, HeLa, luciferase, CREF/GAPDH counter-screen panel, dose response (AID 624167). As to conditions: CREF/GAPDH counter-screens; HeLa PEG-Prom luciferase reporter, overnight, run 1, dose range 1, at 100 µM (top of the series) unless noted.
Sequence of PEG-3 (Q6IN02 whole entry, looked up): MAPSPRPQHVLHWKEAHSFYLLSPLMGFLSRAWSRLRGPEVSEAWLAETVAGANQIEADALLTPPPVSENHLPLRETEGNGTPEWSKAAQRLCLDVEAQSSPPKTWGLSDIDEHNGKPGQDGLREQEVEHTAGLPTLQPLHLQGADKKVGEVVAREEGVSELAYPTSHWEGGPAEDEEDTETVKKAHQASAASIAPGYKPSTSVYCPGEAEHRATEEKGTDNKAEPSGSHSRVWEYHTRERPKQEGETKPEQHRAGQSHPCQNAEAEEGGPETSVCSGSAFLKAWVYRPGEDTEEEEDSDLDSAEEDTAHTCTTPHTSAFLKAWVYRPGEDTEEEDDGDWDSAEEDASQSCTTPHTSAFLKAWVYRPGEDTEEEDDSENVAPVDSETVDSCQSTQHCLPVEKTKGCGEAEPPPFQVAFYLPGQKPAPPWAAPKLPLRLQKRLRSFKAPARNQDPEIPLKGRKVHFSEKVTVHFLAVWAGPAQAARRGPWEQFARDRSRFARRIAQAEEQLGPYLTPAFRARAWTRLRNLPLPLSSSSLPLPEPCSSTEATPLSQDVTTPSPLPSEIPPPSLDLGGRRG
Assay [16] addresses PEG-3 (UniProt Q6IN02). The description is as above. As to conditions: CREF/GAPDH counter-screens; HeLa PEG-Prom luciferase reporter, overnight, run 2, dose range 1, at 100 µM (top of the series) unless noted.

SMILES strings stand for the structures. The list shows a part of the results. The source made the active and inactive calls.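 The calls were made as follows, unless noted: active = mean inhibition above about 50% in the one-dose retest (limit read from the data); inactive = the rest.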

Sequence of Sentrin-specific protease 7 (Homo sapiens) (Q9BQF6 706-1050 limits assumed): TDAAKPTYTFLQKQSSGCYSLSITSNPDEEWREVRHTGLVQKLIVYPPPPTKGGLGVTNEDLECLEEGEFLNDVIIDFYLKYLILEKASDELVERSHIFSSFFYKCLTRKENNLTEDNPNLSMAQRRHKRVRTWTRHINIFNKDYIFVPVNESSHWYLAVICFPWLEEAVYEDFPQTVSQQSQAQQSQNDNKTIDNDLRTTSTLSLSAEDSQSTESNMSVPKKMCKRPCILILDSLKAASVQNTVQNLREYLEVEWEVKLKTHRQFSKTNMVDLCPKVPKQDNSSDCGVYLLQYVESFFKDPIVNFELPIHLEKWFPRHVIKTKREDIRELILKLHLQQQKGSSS
Sequence of Sentrin-specific protease 6 (Homo sapiens) (Q9GZR1 628-1112 limits assumed): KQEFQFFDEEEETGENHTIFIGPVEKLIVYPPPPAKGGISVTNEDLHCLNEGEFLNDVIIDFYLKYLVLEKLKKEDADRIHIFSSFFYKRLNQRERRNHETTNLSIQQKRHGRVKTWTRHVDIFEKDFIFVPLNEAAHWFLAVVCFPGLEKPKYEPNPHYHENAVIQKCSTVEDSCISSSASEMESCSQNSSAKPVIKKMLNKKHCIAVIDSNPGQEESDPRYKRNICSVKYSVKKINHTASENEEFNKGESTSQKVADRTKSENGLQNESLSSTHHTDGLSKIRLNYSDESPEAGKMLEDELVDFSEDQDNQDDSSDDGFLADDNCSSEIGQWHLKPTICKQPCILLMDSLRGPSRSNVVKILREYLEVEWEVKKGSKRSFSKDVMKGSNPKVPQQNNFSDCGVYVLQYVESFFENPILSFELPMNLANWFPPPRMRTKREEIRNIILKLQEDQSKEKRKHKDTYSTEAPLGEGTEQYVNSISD

In the case of `Clc1ccc(C2=CSC3=Nc4cccc5cccc(c45)N23)cc1`, the inhibition in assay [1] is 1.7% (inactive); in assay [2], 55.9% (active); in assay [3], 7.2% (inactive); with Caspase-3 (Homo sapiens), -5.7% (inactive); in assay [4] it was -2.1% (inactive); in assay [5], 62.8% (active). Also, the activation (fluorescence interference) in assay [6] was -1.7% (inactive). In [7], the IC50 was > 100 µM (inactive).

With `COc1ccc(-c2cc3ccc(OCc4nn[nH]n4)cc3oc2=O)cc1`, the inhibition in [1] was 64% (active); in [2] it was 63.1% (active); in [3] it was 87.3% (active); with Caspase-3 (Homo sapiens), 66.2% (active); in assay [4], 70.6% (active). Moreover, the activity stood at 58.8% in assay [8] and 56.2% in assay [9].

Take `COc1cccc(C(=O)Nc2ccc(N3CCCC3)cc2)c1`: the inhibition in assay [1] was 95% (active); in [2], 99.7% (active); in assay [3], 104% (active); with Caspase-3 (Homo sapiens) it was 99.5% (active); in assay [4] it was 86.3% (active). Further, the activity in assay [8] was found to be 46.8%; in [9], 54%.

For the molecule `COc1ccc(C(=O)NC2CCCc3c2cnn3-c2cccc(C)c2C)c(OC)n1` (stereo not given), the inhibition in assay [10] is 102% (active).

`c1c2c(cc3sc(N4CCCCC4)nc13)OCCO2`: the inhibition is 97% (active) in assay [1]; 98.6% (active) in assay [2]; 103% (active) in assay [3]; 97.5% (active) in the assay with Caspase-3 (Homo sapiens); 52.1% (active) in assay [4]; 37.5% (inactive) in assay [11].

Take `CCOC(=O)/C=C/C(=O)OCC(=O)NC(c1ccccc1)c1ccccc1`: in assay [10], the inhibition is 99.7% (active).

For the molecule `Cc1cccc(NC(=O)/C=C/c2ccc3c(c2)OCO3)n1`, the inhibition in [1] is 81.3% (active); in assay [2], 81% (active); in [3] it was 95.8% (active); with Caspase-3 (Homo sapiens) it was 87.1% (active); in [4] it was 73% (active). For the same molecule, the activity was determined as 80.4% in [8] and 75.4% in assay [9].

With `Cc1ccsc1C(=O)OCC(=O)c1cc(C)n(CC2CCCO2)c1C` (stereo not given), the inhibition in assay [1] was 35.3% (inactive); in assay [2], 97.2% (active); in assay [3], 102% (active); in the assay with Caspase-3 (Homo sapiens), 96.7% (active); in assay [4], 58.8% (active); in [12], 28.9% (active). For the same molecule, the inhibition is 80.8% (active) in assay [11]; 65.9% (active) in [13]; 80.2% (active) in [14]; 96.8% with PEG-3 [15]; 92.7% with PEG-3 [16]. The activity worked out at 74.5% in assay [8] and 68.1% in assay [9].

Source of the values: PubChem BioAssay.
